Key:
Conditions in all cases: Compound Concentration (nM):1000
PDGFRB = tested on: PDGFRB
PDPK1 = tested on: PDPK1
PFCDPK1(P.falciparum) = tested on: T1, PFCDPK1(P.falciparum)
T1 construct: gene CDPK1

PFPK5(P.falciparum) = tested on: T2, PFPK5(P.falciparum)
T2 construct: gene MAL13P1.279

PFTAIRE2 = tested on: T3, PFTAIRE2
T3 construct: gene CDK15

PFTK1 = tested on: T4, PFTK1
T4 construct: gene CDK14

PHKG1 = tested on: PHKG1
PHKG2 = tested on: PHKG2
PIK3C2B = tested on: PIK3C2B
PIK3C2G = tested on: PIK3C2G
PIK3CA(C420R) = tested on: PIK3CA(C420R)
PIK3CA(E542K) = tested on: PIK3CA(E542K)
PIK3CA(E545A) = tested on: PIK3CA(E545A)
PIK3CA(E545K) = tested on: PIK3CA(E545K)
PIK3CA(H1047L) = tested on: PIK3CA(H1047L)
PIK3CA(H1047Y) = tested on: PIK3CA(H1047Y)
PIK3CA(I800L) = tested on: PIK3CA(I800L)
PIK3CA(M1043I) = tested on: PIK3CA(M1043I)
PIK3CA(Q546K) = tested on: PIK3CA(Q546K)
PIK3CA = tested on: PIK3CA
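Also: KINOMEscan scanMAX binding as percent activity remaining versus control; lower means stronger binding.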

Structure (SMILES)	Percent Control (PDGFRB) [%]	Percent Control (PDPK1) [%]	Percent Control (PFCDPK1(P.falciparum)) [%]	Percent Control (PFPK5(P.falciparum)) [%]	Percent Control (PFTAIRE2) [%]	Percent Control (PFTK1) [%]	Percent Control (PHKG1) [%]	Percent Control (PHKG2) [%]	Percent Control (PIK3C2B) [%]	Percent Control (PIK3C2G) [%]	Percent Control (PIK3CA(C420R)) [%]	Percent Control (PIK3CA(E542K)) [%]	Percent Control (PIK3CA(E545A)) [%]	Percent Control (PIK3CA(E545K)) [%]	Percent Control (PIK3CA(H1047L)) [%]	Percent Control (PIK3CA(H1047Y)) [%]	Percent Control (PIK3CA(I800L)) [%]	Percent Control (PIK3CA(M1043I)) [%]	Percent Control (PIK3CA(Q546K)) [%]	Percent Control (PIK3CA) [%]
Cc1cc(O)cc(C)c1/C=C/c1cncc(C(N)=O)c1 [GW435821X]	0.5	96	75	100	100	100	100	100	97	85	100	100	100	100	100	100	100	88	100	96
CCn1c(-c2nonc2N)nc2c(C#CC(C)(C)O)nc(OCCNC)cc21.Cl [GSK949675]	100	79	100	100	100	100	100	100	82	100	100	100	88	100	100	77	100	100	100	75
COc1cc(C)c(N(C)C(=O)CN(C)C)cc1Nc1nc(Nc2cccc(F)c2C(N)=O)c2cc[nH]c2n1 [GSK2219385]	100	97	100	76	79	100	100	83	100	92	84	100	97	100	100	67	100	100	100	100
CCS(=O)(=O)c1ccc(OC)c(Nc2ncc(-c3cccc(F)c3)o2)c1 [GW621970X]	5.4	100	4.1	100	100	95	100	100	100	100	100	100	100	100	100	97	100	93	100	100
CC1=C(C(=O)Nc2ccc3[nH]ncc3c2)C(c2ccc3ccccc3c2)CC(=O)N1 (centres unmarked) [GSK270822A]	74	100	66	70	60	64	100	100	92	79	90	83	91	88	97	89	93	74	86	90
CN(C)CCNC(=O)Nc1ccc(N(C)c2ccnc(Nc3ccc(CS(C)(=O)=O)cc3)n2)cc1.Cl [GW830900A]	0	83	83	100	90	100	92	100	100	95	100	84	100	80	100	98	86	92	87	92
COc1cccc(-c2c[nH]c3c(N/N=C/c4ccncc4)ncnc23)c1 [GW814408X]	5.5	78	5.2	97	78	95	100	100	100	92	100	100	100	100	99	78	100	99	100	95
COc1ccc2c(-c3ccnc(Nc4cccc(OC(F)(F)F)c4)n3)cnn2n1 [GW810372X]	100	100	81	100	100	100	100	100	100	74	86	100	90	97	75	82	91	100	100	100
CCS(=O)(=O)c1ccc(OC)c(Nc2ncc(-c3cccc(OC)c3)o2)c1 [GW580509X]	9.7	100	7.8	100	100	100	100	100	100	97	100	100	100	100	100	98	100	100	100	100
Nc1ncnc2occ(-c3ccc(NC(=O)Nc4cc(C(F)(F)F)ccc4F)cc3)c12 [GW770249X]	0	57	83	100	46	18	100	100	100	88	100	100	100	100	100	100	100	90	100	100

From paper PMC7826789 (International Journal of Molecular Sciences, 2021)
